Laboratory results published in PubChem BioAssay (NCATS).
Results filed as inconclusive are left out. Calls of active or inactive are those of the source. The call rests on the fitted dose curve; in most records, active means well fitted curve in the direction sought with a large enough effect; inconclusive means small, poorly fitted or top-dose-only effect, or another doubt; inactive means no such curve, though single readings can be large; an effect the other way counts as inactive or inconclusive.

Key:
MKL-1 = experiment: qHTS assay to identify novel small-molecules to repurpose for Merkel cell carcinoma treatment (AID 1296009); settings: MCC and control cell lines, CellTiter-Glo viability, 72 h; series mostly up to 46 µM; further: nearly all actives have a fitted effect of over 60% in size
Outline: (§1)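 CellTiter-Glo luminescence after 72 hr compound exposure at 37 degree celsius gave cell viability. Libraries NPC and MIPE were run as 8- and 11-point dose responses; RLUs normalized to DMSO (negative) and no-cell (cytotoxicity) controls.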

MKL-2 = experiment: as above; settings: MCC and control cell lines, CellTiter-Glo viability, 72 h; series mostly up to 46 µM
Outline: as §1

UISO = experiment: as above; settings: MCC and control cell lines, CellTiter-Glo viability, 72 h; series mostly up to 46 µM
Outline: as §1

WaGa = experiment: as above; settings: MCC and control cell lines, CellTiter-Glo viability, 72 h; series mostly up to 46 µM
Outline: as §1

C33A = experiment: Primary qHTS to identify gynecologic anti-cancer compounds using libraries of approved drugs and bioactive compounds (AID 1345084); settings: Gynecologic cancer cell panel viability, ATPlite luminescence, 48 h; series mostly up to 57.5 µM; further: nearly all actives have a fitted effect of over 55% in size
Outline: (§2)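 Cells, 1,000 per well, were allowed to settle for 16 h at 37 C before compound addition. Five concentrations were tested for 48 h, and viability was read by ATPlite luminescence after 15 min at room temperature.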

CAOV3 = experiment: as above; settings: Gynecologic cancer cell panel viability, ATPlite luminescence, 48 h; series mostly up to 57.5 µM
Outline: as §2

CASKI = experiment: as above; settings: Gynecologic cancer cell panel viability, ATPlite luminescence, 48 h; series mostly up to 57.5 µM
Outline: as §2

Es-2 = experiment: as above; settings: Gynecologic cancer cell panel viability, ATPlite luminescence, 48 h; series mostly up to 57.5 µM
Outline: as §2

HeLa = experiment: as above; settings: Gynecologic cancer cell panel viability, ATPlite luminescence, 48 h; series mostly up to 57.5 µM
Outline: as §2

Measured: outcome

OCC(O)CS (stereo not given)
inactive: all assays above

OCCN1C[C@H](O)[C@@H](O)[C@H](O)[C@H]1CO
inactive: all assays above

CC(C)=CCC/C(C)=C/CO
inactive: all assays above

CNCc1ccccc1
inactive: all assays above

COC(=O)N/N=C/c1c[n+]([O-])c2ccccc2[n+]1[O-]
inactive: all assays above

CC(C)NC[C@@H](O)COc1ccc(CC(N)=O)cc1
inactive: all assays above

O=C(O)Cc1cn(-c2ccccc2)nc1-c1ccc(Cl)cc1
inactive: all assays above

CC(C)C[C@@H](N)C(=O)O
inactive: all assays above

CCCCCC(C)N (stereo not given)
inactive: all assays above

NCC1CCC(C(=O)Oc2ccc(CCC(=O)O)cc2)CC1 (stereo not given)
inactive: all assays above

COc1ccc(C(=O)NCc2ccc(OCCN(C)C)cc2)cc1OC
inactive: all assays above

C[C@@H]1O[C@@H](OC[C@H]2O[C@@H](Oc3c(-c4ccc(O)c(O)c4)oc4cc(O)cc(O)c4c3=O)[C@H](O)[C@@H](O)[C@@H]2O)[C@H](O)[C@H](O)[C@H]1O
inactive: all assays above

O=C(O)COC(=O)Cc1ccccc1Nc1c(Cl)cccc1Cl
inactive: all assays above

Cn1cc(C(=O)[C@@H]2CCc3nc[nH]c3C2)c2ccccc21
inactive: all assays above

NNC(=O)CP(=O)(c1ccccc1)c1ccccc1
inactive: all assays above

C/C=C/C(=O)N(CC)c1ccccc1C
inactive: all assays above

Cn1c([N+](=O)[O-])cnc1COC(N)=O
inactive: all assays above

CCOc1cc(NC(C)=O)ccc1C(=O)OC
inactive: all assays above

C/C(=C(\CCO)SS/C(CCO)=C(\C)N(C=O)Cc1cnc(C)nc1N)N(C=O)Cc1cnc(C)nc1N
inactive: all assays above

C/C=C1\[C@H]2C=C(C)C[C@]1(N)c1ccc(=O)[nH]c1C2
inactive: all assays above

O=C(/C=C/c1ccccc1)OCc1ccccc1
inactive: all assays above

NS(=O)(=O)c1cc(-c2nn[nH]n2)c(NCc2cccs2)cc1Cl
inactive: all assays above

C1CCN2C[C@@H]3C[C@@H](CN4CCCC[C@@H]34)[C@H]2C1
inactive: all assays above

C=CCNC(N)=S
inactive: all assays above

CC[N+](C)(CC)CCOC(=O)C1c2ccccc2Oc2ccccc21
inactive: all assays above

Nc1ccc(S(=O)(=O)c2ccc(N)cc2)cc1
inactive: all assays above

CC(=O)SC[C@@H](Cc1ccccc1)C(=O)NCC(=O)OCc1ccccc1
inactive: all assays above

CC(C)CCCC(C)CCCC(C)CCCCC(C)CCCC(C)CCCC(C)C (stereo not given)
inactive: all assays above

CCOc1ccc(C(=O)OCCN(CC)CC)cc1
inactive: all assays above

CN1CC(=O)NC1=N
inactive: all assays above

COc1ccc(Cc2cnc(N)nc2N)cc1OC
inactive: all assays above

C[C@@H](N)C(=O)O
inactive: all assays above

Nc1c2c(nc3c1CCC3)CCCC2
inactive: all assays above

C=CCOc1ccccc1OCC(O)CNC(C)C (stereo not given)
inactive: all assays above

CC1(C)S[C@@H]2[C@H](NC(=O)C(C(=O)O)c3ccccc3)C(=O)N2[C@H]1C(=O)O (stereo not given in full)
inactive: all assays above

CCCNC(C)(C)COC(=O)c1ccccc1
inactive: all assays above

CCN(CC)S(=O)(=O)c1ccc(C(=O)O)cc1
inactive: all assays above

CC[C@H](C)[C@H](N)C(=O)O
inactive: all assays above

COc1ccc(NS(=O)(=O)c2ccc(N)cc2)nn1
inactive: all assays above

O=C(O)c1ccccc1OP(=O)(O)O
inactive: all assays above

O=C(O)CCCCC1CCSS1 (stereo not given)
inactive: all assays above

Cc1cc(-n2nc3ccc(Cl)cc3n2)c(O)c(C(C)(C)C)c1
inactive: all assays above

CCN1CC(CCN2CCOCC2)C(c2ccccc2)(c2ccccc2)C1=O (stereo not given)
inactive: all assays above

CCN(CC)CCc1nc(-c2ccccc2)no1
inactive: all assays above

CO[C@@]1(NC(=O)C(C(=O)O)c2ccc(O)cc2)C(=O)N2C(C(=O)O)=C(CSc3nnnn3C)CO[C@@H]21 (stereo not given in full)
inactive: all assays above

OC[C@@H](O)[C@@H](O)[C@H](O)[C@H](O)CO
inactive: all assays above

NCc1ccc(S(N)(=O)=O)cc1
inactive: all assays above

NS(=O)(=O)c1ccc(C(=O)O)cc1
inactive: all assays above

CCOC(=O)c1cccnc1
inactive: all assays above

Cc1cccc(C)c1NC(=O)CC12CCCN1CCC2
inactive: all assays above
